Key:
Assay in all cases: DAPPL (digital affinity profiling via proximity ligation, sequencing); 10 mM Tris-HCl pH 7.5, 50 mM NaCl, 1 mM DTT, 4% glycerol, room temperature, 30 min; GST-TFs on glutathione beads, 16-mer random dsDNA library, 0.1% formaldehyde crosslink after washing; high values mean tight binding
FEV = biological target: T1, FEV (Homo sapiens, UniProt Q99581 1-238); conditions: protein: recombinant; tags: N-terminal GST; dsDNA, one strand shown
T1 sequence: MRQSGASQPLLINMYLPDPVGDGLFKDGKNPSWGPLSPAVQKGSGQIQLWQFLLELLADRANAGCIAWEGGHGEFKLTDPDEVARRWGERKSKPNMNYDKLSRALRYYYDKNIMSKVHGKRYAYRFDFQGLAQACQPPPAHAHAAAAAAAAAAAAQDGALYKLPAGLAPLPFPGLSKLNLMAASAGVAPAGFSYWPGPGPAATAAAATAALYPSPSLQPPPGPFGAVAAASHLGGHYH
How it was run: (§1)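 The binding signal reported is, for every hexamer, its read frequency for a factor over its read frequency for the tag-only sample. Reads came from pools of yeast-expressed, GST-fused human transcription factors on glutathione beads, barcoded with DNA and mixed with that sample, which were incubated with 200 nmole of a random double-stranded 16-mer DNA library in Tris/NaCl/DTT/glycerol buffer at room temperature for 30 min. After washing, the pools were crosslinked with 0.1% formaldehyde, proximity-ligated with BsaI/T4 ligase for 1 h at 37 °C, PCR-amplified and sequenced on an Illumina NextSeq500.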

ETV5 = ETV5 (Homo sapiens, UniProt P41161 1-510); conditions: protein: recombinant; tags: N-terminal GST; dsDNA, one strand shown
How it was run: as §1

HSF1 = HSF1 (Homo sapiens, UniProt Q00613 1-529); conditions: protein: recombinant; tags: N-terminal GST; chain copies: 3; dsDNA, one strand shown
How it was run: as §1

SPIC = biological target: T2, SPIC (Homo sapiens, UniProt Q8N5J4 1-248); conditions: protein: recombinant; tags: N-terminal GST; dsDNA, one strand shown
T2 sequence: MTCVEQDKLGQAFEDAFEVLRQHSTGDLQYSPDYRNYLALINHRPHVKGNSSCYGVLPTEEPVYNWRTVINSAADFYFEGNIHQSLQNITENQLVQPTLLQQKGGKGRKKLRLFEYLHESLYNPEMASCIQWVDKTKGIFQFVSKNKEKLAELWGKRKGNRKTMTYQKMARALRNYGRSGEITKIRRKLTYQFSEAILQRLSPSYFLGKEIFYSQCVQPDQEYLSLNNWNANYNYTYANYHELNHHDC
How it was run: as §1

ELF4 = ELF4 (Homo sapiens, UniProt Q99607 1-663); conditions: protein: recombinant; tags: N-terminal GST; dsDNA, one strand shown
How it was run: as §1

ELK4 = biological target: T3, ELK4 (Homo sapiens, UniProt P28324-2 1-405); conditions: protein: recombinant; tags: N-terminal GST; dsDNA, one strand shown
T3 sequence: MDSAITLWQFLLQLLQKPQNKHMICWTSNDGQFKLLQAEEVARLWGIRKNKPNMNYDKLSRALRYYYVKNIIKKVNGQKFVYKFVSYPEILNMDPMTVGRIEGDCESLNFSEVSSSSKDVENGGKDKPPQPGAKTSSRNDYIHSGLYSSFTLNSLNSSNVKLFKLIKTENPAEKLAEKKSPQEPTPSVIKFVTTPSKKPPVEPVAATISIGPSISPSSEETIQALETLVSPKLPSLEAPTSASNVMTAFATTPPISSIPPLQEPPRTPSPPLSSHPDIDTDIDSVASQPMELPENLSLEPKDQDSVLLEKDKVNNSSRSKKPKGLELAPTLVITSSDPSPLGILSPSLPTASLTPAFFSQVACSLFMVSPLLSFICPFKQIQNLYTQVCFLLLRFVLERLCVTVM
How it was run: as §1

ETV2 = biological target: T4, ETV2 (Homo sapiens, UniProt O00321 1-342); conditions: protein: recombinant; tags: N-terminal GST; dsDNA, one strand shown
T4 sequence: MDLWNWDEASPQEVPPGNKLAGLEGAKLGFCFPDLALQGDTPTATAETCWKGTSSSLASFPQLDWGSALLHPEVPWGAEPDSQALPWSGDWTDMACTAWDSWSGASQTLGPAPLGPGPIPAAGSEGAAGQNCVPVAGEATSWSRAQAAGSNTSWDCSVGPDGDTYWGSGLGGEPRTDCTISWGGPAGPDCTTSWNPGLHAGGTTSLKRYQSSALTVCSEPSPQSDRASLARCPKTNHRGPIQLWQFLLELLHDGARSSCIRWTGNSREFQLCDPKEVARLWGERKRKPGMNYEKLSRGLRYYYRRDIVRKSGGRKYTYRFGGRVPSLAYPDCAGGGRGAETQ
How it was run: as §1

ELF3 = biological target: T5, ELF3 (Homo sapiens, UniProt P78545 1-371); conditions: protein: recombinant; tags: N-terminal GST; dsDNA, one strand shown
T5 sequence: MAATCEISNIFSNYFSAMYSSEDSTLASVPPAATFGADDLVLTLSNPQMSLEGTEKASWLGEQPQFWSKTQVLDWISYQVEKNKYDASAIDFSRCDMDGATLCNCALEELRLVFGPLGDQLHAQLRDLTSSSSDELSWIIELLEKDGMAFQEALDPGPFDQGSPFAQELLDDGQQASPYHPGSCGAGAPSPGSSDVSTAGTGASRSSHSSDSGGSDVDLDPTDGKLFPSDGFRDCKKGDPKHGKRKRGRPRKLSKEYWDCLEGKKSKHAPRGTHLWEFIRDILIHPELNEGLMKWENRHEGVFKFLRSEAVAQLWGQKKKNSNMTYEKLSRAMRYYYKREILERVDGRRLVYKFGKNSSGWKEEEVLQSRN
How it was run: as §1

CRX = CRX (Homo sapiens, UniProt O43186 1-299); conditions: protein: recombinant; tags: N-terminal GST; dsDNA, one strand shown
How it was run: as §1

ETV1 = ETV1 (Homo sapiens, UniProt P50549 1-477); conditions: protein: recombinant; tags: N-terminal GST; dsDNA, one strand shown
How it was run: as §1

Sequence of HSF1 (Q00613 whole entry): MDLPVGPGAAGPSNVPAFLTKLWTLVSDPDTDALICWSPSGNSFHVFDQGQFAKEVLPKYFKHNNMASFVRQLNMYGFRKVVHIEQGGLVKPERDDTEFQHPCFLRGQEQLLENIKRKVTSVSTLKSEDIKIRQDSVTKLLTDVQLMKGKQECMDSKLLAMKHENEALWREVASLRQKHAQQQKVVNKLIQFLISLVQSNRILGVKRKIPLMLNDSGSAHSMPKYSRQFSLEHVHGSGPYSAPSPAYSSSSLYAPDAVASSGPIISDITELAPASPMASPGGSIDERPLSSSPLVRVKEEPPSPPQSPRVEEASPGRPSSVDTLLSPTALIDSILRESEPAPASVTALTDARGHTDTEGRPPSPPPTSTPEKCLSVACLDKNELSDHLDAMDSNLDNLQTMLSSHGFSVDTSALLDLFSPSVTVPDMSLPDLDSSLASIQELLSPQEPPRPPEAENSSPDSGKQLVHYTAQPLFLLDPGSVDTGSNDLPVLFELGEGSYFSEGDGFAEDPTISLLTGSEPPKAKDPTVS
Sequence of ETV5 (P41161 whole entry): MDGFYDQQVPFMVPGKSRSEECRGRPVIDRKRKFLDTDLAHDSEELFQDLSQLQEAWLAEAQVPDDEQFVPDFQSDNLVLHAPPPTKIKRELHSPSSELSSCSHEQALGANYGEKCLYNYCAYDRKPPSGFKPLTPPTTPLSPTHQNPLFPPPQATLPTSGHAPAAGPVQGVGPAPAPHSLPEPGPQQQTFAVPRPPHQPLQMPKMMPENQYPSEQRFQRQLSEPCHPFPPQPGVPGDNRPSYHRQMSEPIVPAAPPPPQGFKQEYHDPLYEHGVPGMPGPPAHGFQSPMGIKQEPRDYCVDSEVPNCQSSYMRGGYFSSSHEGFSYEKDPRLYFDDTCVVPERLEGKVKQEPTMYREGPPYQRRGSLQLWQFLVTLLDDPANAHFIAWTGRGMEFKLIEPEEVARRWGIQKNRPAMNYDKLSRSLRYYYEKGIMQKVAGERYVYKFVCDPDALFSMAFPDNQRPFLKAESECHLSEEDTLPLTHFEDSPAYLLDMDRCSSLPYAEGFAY
Sequence of ETV1 (P50549 whole entry): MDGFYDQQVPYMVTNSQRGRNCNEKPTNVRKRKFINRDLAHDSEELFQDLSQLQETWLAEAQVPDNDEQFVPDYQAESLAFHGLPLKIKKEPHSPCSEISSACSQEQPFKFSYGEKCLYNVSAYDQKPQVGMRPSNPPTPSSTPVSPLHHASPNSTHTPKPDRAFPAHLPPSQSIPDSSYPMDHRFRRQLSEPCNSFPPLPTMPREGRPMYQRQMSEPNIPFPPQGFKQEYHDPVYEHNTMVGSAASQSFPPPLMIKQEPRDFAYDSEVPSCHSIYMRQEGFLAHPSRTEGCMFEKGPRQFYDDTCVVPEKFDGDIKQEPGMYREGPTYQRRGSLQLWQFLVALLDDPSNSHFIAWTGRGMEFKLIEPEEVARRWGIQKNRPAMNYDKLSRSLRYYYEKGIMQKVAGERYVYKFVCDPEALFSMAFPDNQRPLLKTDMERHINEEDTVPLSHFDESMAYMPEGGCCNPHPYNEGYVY
Sequence of ELF4 (Q99607 whole entry): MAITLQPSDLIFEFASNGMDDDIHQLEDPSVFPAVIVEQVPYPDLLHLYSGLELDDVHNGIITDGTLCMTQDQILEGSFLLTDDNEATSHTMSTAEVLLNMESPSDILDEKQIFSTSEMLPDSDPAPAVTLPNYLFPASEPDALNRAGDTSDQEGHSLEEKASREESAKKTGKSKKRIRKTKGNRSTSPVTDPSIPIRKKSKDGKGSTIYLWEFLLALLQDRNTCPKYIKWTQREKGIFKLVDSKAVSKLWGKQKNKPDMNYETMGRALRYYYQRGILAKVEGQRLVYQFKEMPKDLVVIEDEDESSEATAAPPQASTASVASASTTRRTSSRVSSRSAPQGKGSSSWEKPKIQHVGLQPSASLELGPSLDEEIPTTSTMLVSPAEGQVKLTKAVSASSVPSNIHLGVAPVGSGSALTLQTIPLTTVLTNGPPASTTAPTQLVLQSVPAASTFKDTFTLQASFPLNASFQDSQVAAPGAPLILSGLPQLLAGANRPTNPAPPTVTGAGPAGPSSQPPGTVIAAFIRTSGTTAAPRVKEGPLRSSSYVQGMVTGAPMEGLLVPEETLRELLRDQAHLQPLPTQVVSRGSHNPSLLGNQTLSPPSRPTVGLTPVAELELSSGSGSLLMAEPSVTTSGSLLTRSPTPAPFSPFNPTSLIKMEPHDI
Sequence of CRX (O43186 whole entry): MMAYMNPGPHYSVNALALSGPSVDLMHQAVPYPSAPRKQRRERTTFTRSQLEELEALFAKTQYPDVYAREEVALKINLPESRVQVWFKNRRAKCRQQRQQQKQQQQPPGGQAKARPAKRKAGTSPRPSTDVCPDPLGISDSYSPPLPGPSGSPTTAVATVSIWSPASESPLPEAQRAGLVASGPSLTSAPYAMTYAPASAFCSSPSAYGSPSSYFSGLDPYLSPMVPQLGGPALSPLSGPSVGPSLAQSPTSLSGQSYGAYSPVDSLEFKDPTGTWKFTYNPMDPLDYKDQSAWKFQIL

Question: Which binding signal (FEV) does the source give for TTGATT here?
Answer: Its binding signal is 1.18 fold enrichment (6-mer frequency, TF over GST control).

Question: What about the binding signal (ETV5) of the same sequence?
Answer: The binding signal was 1.14 fold enrichment (6-mer frequency, TF over GST control).

Question: What about the binding signal (HSF1) of the same sequence?
Answer: The binding signal was 1.32 fold enrichment (6-mer frequency, TF over GST control).

Question: And the binding signal (SPIC)?
Answer: Its binding signal is 1.35 fold enrichment (6-mer frequency, TF over GST control).

Question: What about the binding signal (ELF4) of the same sequence?
Answer: The binding signal was 1.25 fold enrichment (6-mer frequency, TF over GST control).

Question: What about the binding signal (ELK4) of the same sequence?
Answer: The binding signal was 1.29 fold enrichment (6-mer frequency, TF over GST control).

Question: What about the binding signal (ETV2) of the same sequence?
Answer: Its binding signal is 1.32 fold enrichment (6-mer frequency, TF over GST control).

Question: What about the binding signal (ELF3) of the same sequence?
Answer: Its binding signal is 1.25 fold enrichment (6-mer frequency, TF over GST control).

Question: What about the binding signal (CRX) of the same sequence?
Answer: The binding signal was 1.48 fold enrichment (6-mer frequency, TF over GST control).

Question: And the binding signal (ETV1)?
Answer: Its binding signal is 1.27 fold enrichment (6-mer frequency, TF over GST control).
